Screening data deposited in PubChem by National Center for Advancing Translational Sciences (NCATS).
Only some compounds are listed: those with a hit (about 2.3% of all), similar ones and a draw of the others.
Abeta rescue: restores growth of yeast expressing A-beta42 peptide. 410,000 tested, 0.063% active. Potency, µM (series often up to 46.1 µM), usual class: activators. yeast expressing A-beta42, growth rescue, OD600, 48 h; response scale: 0% DMSO, 100% iron-clioquinol control; note: nearly all actives have a fitted effect of over 55% in size
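Yeast A-beta toxicity model in growth medium with pinned compounds, 48 h at 30 C; growth read as absorbance at 600 nm. Normalized to FeCl3/clioquinol equimolar mix (positive) and DMSO (negative).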
CCT chaperon mod: modulators of cytosolic chaperonin (CCT/TRiC) activity | activity change, % (test concentration not listed), hits read low | 360,000 tested, 0.3% active | AID 651819 | purified chaperonin ATPase assay, HTRF ADP detection, 30 min; in the data active = activity change below about -30%
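TRiC at 40 or 20 nM final (batch-dependent) in 30 mM Tris pH 7.4, 100 mM KCl, 5 mM MgCl2, 1 mM DTT, with compound at single 76 uM and 10 uM ATP, 30 min at 37 deg C. ADP detected by HTRF Transcreener, 665/615 ratio.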
MmCpn inh: inhibitors of Methanococcus maripaludis chaperonin TRiC (MmCpn); 330,000 tested, 0.031% active; purified Mm-Cpn ATPase, ADP Transcreener TR-FRET; Potency, µM (titrated, usually from 76.9 µM), usual class: inhibitors; note: nearly all actives have a fitted effect of over 80% in size
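ATPase read-out: TR-FRET ADP immunoassay (anti-ADP Eu cryptate vs ADP-d2), ex 320 nm, em 590/665 nm; signal drops as ADP forms. Enzyme 25 nM, ATP 10 uM, 30 min at 37°C after 10 min compound preincubation.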
TDP-43 yeast inh: TDP-43 toxicity inhibition in yeast. TDP-43 expressing yeast growth rescue, BacTiter-Glo, 24 h. 410,000 tested, 1.8% active. Potency, µM (series often up to 46.1 µM), hits mostly activators; note: nearly all actives have a fitted effect of over 50% in size
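Readout is BacTiter-Glo luminescence of cell growth, so inhibitors register as activators. TDP-43-expressing yeast at OD600=0.02 in galactose medium, after raffinose pregrowth to mid-log, were incubated with compound for 24 hr at 30 deg C.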
FUS suppressor: FUS proteinopathy suppression in yeast. S. cerevisiae FUS-expressing, growth rescue, OD600, 24 h. Potency, µM (top dose mostly 76.6 µM), most hits filed as activators. 390,000 tested, 0.24% active. AID 1347120; note: nearly all actives have a fitted effect of over 55% in size
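Yeast FUS proteinopathy model; galactose-induced FUS (2%), starting OD 0.005. Cpds in dilution series, 24hr, 30C, 99% humidity. Abs 600 nm growth. Pos ctrl CP55940 (top 92uM final); neg ctrl DMSO.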
aSyn yeast inh: rescues yeast growth from alpha-synuclein toxicity. Yeast expressing alpha-synuclein, growth rescue, BacTiter-Glo, 24 h. Potency, µM (series often up to 46.1 µM), hits mostly activators. 370,000 tested, 0.14% active. AID 652106; note: nearly all actives have a fitted effect of over 65% in size
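Galactose-induced alpha-syn yeast (OD600=0.02, raffinose-pregrown) + pinned cpd, 24 hr, 30 deg C; growth by BacTiter-Glo luminescence. Growth restoration scores as activation.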
A number is an active result; - = inactive; ? = inconclusive; . = not tested or not shown; [ ] = dose if it differs, or a comment. Unless noted, calls come from the whole dose curve; as a rule, active = well fitted curve in the direction sought with a large enough effect; inconclusive = small, poorly fitted or top-dose-only effect, or another doubt; inactive = no such curve, though single readings can be large; an effect the other way counts as inactive or inconclusive.

SMILES | Abeta rescue | CCT chaperon mod | MmCpn inh | TDP-43 yeast inh | FUS suppressor | aSyn yeast inh
CCOC(=O)COc1cc2c(C(=O)OCC)c(C)oc2cc1Br | - | - | - | - | - | -
Cc1ccccc1NC(=O)c1nc(S(C)(=O)=O)ncc1Cl | - | - | - | 10µM | - | -
CCN(CC)c1nc2c(S(=O)(=O)c3ccccc3)nnn2c2ccc(Cl)cc12 | - | . | . | 13µM | ? | .
CC(C)(C)NCC(=O)N/N=C/c1ccc(OCc2ccccc2)cc1 | - | - | - | 22µM | - | -
CCOC(=O)c1cc(S(=O)(=O)N2CCN(c3ccc(C)cc3C)CC2)[nH]n1 | - | . | . | 14.1µM | ? | .
O=[N+]([O-])C1C(c2ccccc2)=NOC1c1ccccc1O (configuration not stated) | - | - | - | 18µM | - | -
O=S(=O)(NCC(c1cccs1)S(=O)(=O)c1ccccc1)c1ccccc1 (configuration not stated) | - | . | . | 2.8µM | - | .
Cn1nc(C(=O)NCc2ccc(F)cc2)c2c1-c1ccccc1SC2 | - | . | . | 17.8µM | - | .
CCCn1nc(NC(=O)C(C)(C)C)c2cc3cc(OC)ccc3nc21 | - | - | - | - | ? | -
CCOC(=O)N1CCN(C(=O)c2cc(COc3cccc(C(F)(F)F)c3)on2)CC1 | - | - | - | 10µM | . | -
O=S(=O)(NCCOc1ccccc1F)c1cccc(Br)c1 | ? | - | - | 13µM | - | -
Cc1c(O)c2c(c(C(=O)/C=C/c3ccccc3)c1O)OC(C)(C)C=C2 | . | . | . | . | . | -
COC(=O)c1ccc2c(C)c(C3(O)CCCCC3)[nH]c2c1 | - | - | - | 20µM | - | -
Cc1coc2cc3oc(=O)c(CC(=O)N4CCCCC4)c(C)c3cc12 | - | . | . | - | - | .
O=S(=O)(Nc1nc2ccccc2nc1Cl)c1ccc(F)cc1 | ? | - | - | - | - | -
O=C(NCc1ccco1)c1ccc(C(=O)NCc2ccco2)cc1 | - | - | . | - | . | -
CC1CC(C)CN(c2nc(N(C)c3ccccc3)nc(N)c2[N+](=O)[O-])C1 (configuration not stated) | - | - | - | 17.8µM | - | -
COC[C@@H]1CCCN1c1ccc2c(c1)OCCCN(C1CC1)S2(=O)=O | . | . | . | . | - | .
CCOC(=O)CSc1nc(C)c(CC)c(C)c1C(N)=O | - | -62.2 | - | - | - | -
Cc1c(C(=O)N2CCN(S(=O)(=O)c3ccccc3F)CC2)oc2c(Cl)cccc12 | - | - | - | 14µM | ? | -
Cc1ccc(NC(=O)c2ccc(C)c(S(=O)(=O)N3CCCCCC3)c2)cc1 | - | . | . | 17.8µM | - | -
CC(NC(=O)C1CCCC1)C1CC2CCC1C2 (configuration not stated) | - | -41 | - | - | . | -
COc1cc(OC)cc(-c2c(-c3cccs3)c3cc(Br)ccc3n2C)c1 | - | - | - | - | - | -
CCOC(=O)C1CCCCN1S(=O)(=O)c1ccc2c(c1)CC(C)N2C(=O)C1CCC1 (configuration not stated) | . | - | - | - | 25.1µM | -
CN1CC(c2ccccc2Cl)C2(COc3ccccc3C2=O)C12C(=O)Nc1ccccc12 (configuration not stated) | - | - | - | ? | - | -
SMILES | Abeta rescue | CCT chaperon mod | MmCpn inh | TDP-43 yeast inh | FUS suppressor | aSyn yeast inh
O=C(Nc1ccc(Cl)cc1)C1Cc2c(-c3ccccc3)ccnc2O1 (configuration not stated) | - | - | . | 35.5µM | - | ?
O=C(CSc1nccn(-c2ccc(F)c(F)c2)c1=O)NC1CCCC1 | - | - | - | - | - | -
Cc1nnc(Sc2cc(NCCCO)c([N+](=O)[O-])c3nonc23)s1 | - | - | - | - | - | -
COc1cc(NC(=O)C2CCCN(S(=O)(=O)c3ccc(C)c(C)c3)C2)cc(OC)c1 (configuration not stated) | . | . | . | . | - | .
S=C(NCc1ccccc1)Nc1cccc(Cl)c1 | - | - | - | 28.2µM | . | -
O/N=C/c1ccc(OCc2ccccc2)c(Cl)c1 | - | - | - | 22µM | - | -
O=C(COC(=O)/C=C/c1ccco1)NCc1ccccc1 | - | - | - | -[9.22 µM] | - | -
Cc1cccn2c(=O)c(C=O)c(N3CCCCC3)nc12 | - | - | - | - | - | -
